Tested on: Vero E6 infected with SARS-CoV-2
Test: inhibition of SARS-CoV-2 cytopathic effect; higher = more antiviral protection, active = above 15
Details: 48 h

Measured: inhibition of SARS-CoV-2 cytopathic effect

NCC(CS(=O)(=O)O)c1ccc(Cl)cc1 (stereo not given) [saclofen]
inactive: 1 nM 0.43% | 8.33 nM 0.42% | 100 nM -1.16% | 833.33 nM 4.89% | 10000 nM 1.7%

CCn1c(=O)n(C2=C(CO)CN(CC3CCCCCCC3)CC2)c2ccccc21 [trap-101]
inactive: 1 nM -2.39% | 8.33 nM 1.16% | 100 nM 1.23% | 833.33 nM 1.48% | 10000 nM -3.08%

CN1CCN(c2c(F)cc3c(=O)c(C(=O)O)cn4c3c2SCC4)CC1 [rufloxacin]
inactive: 1 nM 0.11% | 8.33 nM -1.78% | 100 nM 0.94% | 833.33 nM 1.64% | 10000 nM -3.47%

CC[C@@H]1/C=C(\C)C[C@H](C)C[C@H](OC)[C@H]2O[C@@](O)(C(=O)C(=O)N3CCCC[C@H]3C(=O)O[C@H](/C(C)=C/[C@@H]3CC[C@@H](O)[C@H](OC)C3)[C@H](C)[C@@H](O)CC1=O)[C@H](C)C[C@@H]2OC [ascomycin]
inactive: 1 nM 1.02% | 8.33 nM 2.65% | 100 nM 2.8% | 833.33 nM 2.76% | 10000 nM 1.33%

CC1(C)S[C@@H]2[C@H](NC(=O)Cc3ccccc3)C(=O)N2[C@H]1C(=O)O [benzylpenicillin]
inactive: 1 nM -3.59% | 8.33 nM -1.58% | 100 nM -1.25% | 833.33 nM -1% | 10000 nM -2.39%

COC(=O)N[C@H](C(=O)N1CCC[C@H]1C(=O)Nc1ccc([C@@H]2CC[C@@H](c3ccc(NC(=O)[C@@H]4CCCN4C(=O)[C@@H](NC(=O)OC)C(C)C)cc3)N2c2ccc(C(C)(C)C)cc2)cc1)C(C)C [ombitasvir]
inactive: 1 nM -0.82% | 8.33 nM -0.6% | 100 nM -0.7% | 833.33 nM -1.11% | 10000 nM -1.21%

From the supplement of paper PMC13380429
